The panel holds about 83,000 compounds, 20% with a hit somewhere; the sample as a whole holds those more often.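 How to read the values: 0–100, growth inhibition (40 = 60% inhibited); 0, no net growth; -100 to 0, cell death (-40 = 40% of starting cells died; -100 = all dead).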 A number with no mark means an inactive call. Active and inactive are the calls of the source. Rule for the calls: active = growth percent below 10; inactive = the rest.
Experiments:
Experiment in all cases: NCI-60 one-dose screen, 48 h (100 = growth as untreated, 0 = no growth, -100 = all killed)
HCT-15 colon = details: 10 µM unless noted
HT29 colon = details: 10 µM unless noted
SNB-75 CNS = details: 10 µM unless noted
SNB-19 CNS = details: 10 µM unless noted
U251 CNS = details: 10 µM unless noted
PC-3 prostate = details: 10 µM unless noted
SK-MEL-5 melanoma = details: 10 µM unless noted
UACC-62 melanoma = details: 10 µM unless noted
LOX IMVI melanoma = details: 10 µM unless noted
SK-MEL-28 melanoma = details: 10 µM unless noted
SK-MEL-2 melanoma = details: 10 µM unless noted
EKVX NSCLC = details: 10 µM unless noted
SN12C renal = details: 10 µM unless noted
UO-31 renal = details: 10 µM unless noted
CAKI-1 renal = details: 10 µM
A498 renal = details: 10 µM unless noted
CCRF-CEM leukemia = details: 10 µM unless noted
MOLT-4 leukemia = details: 10 µM unless noted
ACHN renal = details: 10 µM unless noted

Row | Structure (SMILES) | growth (HCT-15 colon) | growth (HT29 colon) | growth (SNB-75 CNS) | growth (SNB-19 CNS) [%] | growth (U251 CNS) | growth (PC-3 prostate) | growth (SK-MEL-5 melanoma) | growth (UACC-62 melanoma) | growth (LOX IMVI melanoma) | growth (SK-MEL-28 melanoma) | growth (SK-MEL-2 melanoma) | growth (EKVX NSCLC) | growth (SN12C renal) [%] | growth (UO-31 renal) | growth (CAKI-1 renal) | growth (A498 renal) | growth (CCRF-CEM leukemia) | growth (MOLT-4 leukemia) | growth (ACHN renal)
1 | COc1cccc(-c2nc3sccn3c2-c2ccnc(NCCNC(=O)c3ccccc3)n2)c1 | 81.9% | 53.5% | 92.6% | 110 | 102% | 79.7% | 55.3% | 24.6% | 54.7% | 64.2% | 73.3% | 106% | 84.3 | 53.8% | 84.4% | 66.3% | 52.5% | 53.4% | 
2 | COc1ccc(-c2nn(-c3ccc(NC(=O)Nc4ccc(Cl)c(C(F)(F)F)c4)cc3)cc2-c2ccncc2)cc1Cl | 4.89% (active) | 1.91% (active) | 32.8% | 30.1 | -7.17% (active) | 4.33% (active) | -86.8% (active) | 0.79% (active) | 2.18% (active) | 12.2% | -43.4% (active) | 11.1% | 16.5 | 3.92% (active) | -18.8% (active) | -5.72% (active) | 6.6% (active) | 8.53% (active) | 
3 | Cc1[nH]c2ccc(F)cc2c1CCNC(=O)C1CCN(C(=O)c2ccc(-c3ccccc3)cc2)CC1 | 35.2% | 5.89% (active) | 49.1% | 65.3 | 48.7% | 23.2% | 27.4% | 55% | 48.8% | 67.7% | 71.6% | 44.2% | 64.1 | 36.5% |  | 47.9% | 54.1% | 26.9% | 52.6%
4 | O=C1/C(=C/c2cccc3cnccc23)Cc2cc(F)ccc21 | 87.1% | 94.6% | 107% | 102 | 95.8% | 79.2% | 89.9% | 86.3% | 93% | 109% | 94.6% | 91.2% | 94.6 | 70.4% | 84.5% | 97.2% | 110% | 82.1% | 
5 | CN(C)CCNc1nc2ccccc2c2c(=O)c3ccccc3sc12 | 8.83% (active) | -0.107% (active) | 30.6% | 47.6 | 17.8% | 21% | -83.1% (active) | -33% (active) | -91.6% (active) | -25.3% (active) | -11% (active) | 30.7% | 32.1 | 12.6% |  | -2.07% (active) | 6.74% (active) | -4.55% (active) | 7.03% (active)
6 | O=C1c2ccccc2OC=C(c2ccccc2)N1CCCCNc1ccc(F)cc1 | 90.3% | 76.9% | 90.7% | 87.3 | 81.8% | 47.2% | 94.3% | 76.3% | 86.1% | 104% | 89.2% | 96.8% | 77.4 | 53.5% | 85.8% | 98.3% | 63.7% | 48.4% | 97.5%
7 | CC(C)[C@@H]1NC(=O)[C@]2(C)CSC(=N2)c2ccnc(c2)CNC(=O)C[C@@H](/C=C/CCS)OC1=O | 52% | 2.76% (active) | 25.8% | 23.6 | -66.6% (active) | 17.7% | -88.2% (active) | -36.7% (active) | -94.9% (active) | 16.6% | -28.2% (active) | 31.4% | 27.8 | 12% |  | -77% (active) | 16% | 8.13% (active) | 6.6% (active)
8 | COC(=O)/C=C/C(=O)c1cc(C)cc(C)c1O | 100% | 99.7% | 103% | 108 | 108% | 102% | 104% | 106% | 98.1% | 102% | 99.2% | 95.9% | 109 | 88% |  | 105% | 90.3% | 89.8% | 
9 | COc1ccc(OC)c(NCC(=O)n2nc(/C=C\c3ccc(O)c(OC)c3)cc2/C=C\c2ccc(O)c(OC)c2)c1 | 17.5% | -70.2% (active) | 25.5% | 16.7 | 4.56% (active) | 23.2% | 9.05% (active) | 15.8% | 9.71% (active) | 21.2% | 0.648% (active) | 28.7% | 21.5 | 5.1% (active) |  | 34.1% | 5.46% (active) | 7.73% (active) | 18.6%
10 | Clc1ccc(CN2COc3c(ccc4cccnc34)C2)cc1Cl | 16.3% | 30.3% | 9.33% (active) | 18.5 | 9.29% (active) | 27.9% | -1% (active) | -38% (active) | 2.29% (active) | 33.5% | 11.8% | 1.43% (active) | 19.4 | -55.4% (active) |  | 52.8% | -11.1% (active) |  | 4.57% (active)
11 | Nc1ncc(-c2ccc3ncnc(Nc4ccc(F)c(Cl)c4)c3c2)cn1 | 45.9% | 32.8% | -12.6% (active) | 90.5 | -14.8% (active) | 64.5% | 95.8% | 103% | 35.6% | 102% | 95% | 40.8% | 37.4 | 12% |  | 23% | 61.4% | 80.4% | -74.2% (active)
12 | c1ccc2c(c1)Oc1cccnc1-n1nccc1-2 | 108% | 99.7% | 88.8% | 103 | 100% | 89.7% | 95.7% | 84.7% | 96.3% | 102% | 121% | 104% | 101 | 101% |  | 87.2% | 104% | 109% | 99.7%
13 | S=c1[nH]nc(Cn2c3ccccc3c3ccncc32)o1 | 110% | 94.6% | 102% | 98.6 | 94.8% | 99.4% | 102% | 93.3% | 97.8% | 101% | 96.6% | 106% | 102 | 97.3% |  | 97.3% | 84.6% | 93.8% | 98.3%
14 | COc1cc(C(=O)NNC(=O)c2ccccc2O)cc(OC)c1OC | 105% | 80.6% | 79.2% | 93.3 | 91.6% | 70.9% | 86.9% | 81.3% | 102% | 109% | 80.2% | 103% | 98.4 | 74.3% |  | 75.8% | 89.4% | 74.6% | 
15 | CCN(CC)CCNCC(O)Cc1ccc(OC)cc1 (stereo not drawn) | 112% | 77.4% | 110% | 98.9 | 94.5% | 76.2% | 99.9% | 93.9% | 103% | 116% | 96.4% | 105% | 98.8 | 82.6% |  | 109% | 83.9% | 73.4% | 
16 | COCCNC(C(=O)c1ccccc1)c1ccccc1 (stereo not drawn) | 99.6% | 107% | 88.2% | 97 | 95.1% | 92.7% | 96.6% | 97.9% | 103% | 105% | 107% | 99.2% | 100 | 97.7% | 102% | 88.4% | 101% | 98.6% | 
17 | O=[N+]([O-])c1cccc2cc(S(=O)(=O)O)ccc12 | 103% | 87.5% | 118% | 106 | 94.7% | 84% | 103% | 100% | 92.1% | 111% | 101% | 96.2% | 98 | 92.2% |  | 115% | 94.6% | 85.5% | 112%

Source: PubChem BioAssay (NCI)
